“And” between values parts separate entries of the source, which are not always exact repeats. Equal entries are not always repeated. Among all 5,500 compounds or so, about 2,000 (36%) were called active. Inconclusive results (about 18%) are left out. Rule as the data show it: active = normalized growth mostly below about 0.91 (no sharp cut-off); inconclusive = no clear call, values can overlap the other calls; inactive = mostly above about 0.92. The list shows a part of the results.
Assay: chemical genetic growth profiling, strain panel (AID 1159580);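 also: tested at 20 µM; growth read once vehicle control cultures reached saturation at 30 °C; 1 = growth at the plate median or of vehicle wells; lower values mean less growth of the strain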
Conditions: S. cerevisiae deletion strains, growth OD

Measured: normalized growth

CCC(=O)O[C@]1(C(=O)CCl)[C@@H](C)CC2C3CCC4=CC(=O)C=C[C@]4(C)[C@@]3(F)[C@@H](O)C[C@@]21C (stereo not given in full)
inactive: locus YAL013W, strain DEP1, hits give low values 0.976 | locus YAL021C, strain ccr4, hits give low values 1.02 | locus YAL026C, strain drs2, hits give low values 1.02 | locus YAL030W, strain snc1, hits give low values 1.02 | locus YBL061C, strain skt5, hits give low values 1.03 | locus YBR009C, strain hhf1, hits give low values 1.01 | locus YBR021W, strain FUR4, hits give low values 0.968 | locus YBR023C, strain chs3, hits give low values 1.02 | locus YBR171W, strain sec66, hits give low values 1.03 | locus YBR229C, strain ROT2, hits give low values 0.986 | locus YBR231C, strain swc5, hits give low values 1.02 | locus YBR279W, strain paf1, hits give low values 1 | locus YCL011C, strain gbp2, hits give low values 1.02 | locus YCL016C, strain dcc1, hits give low values 1.02 | locus YCL029C, strain bik1, hits give low values 0.96 | locus YCL061C, strain MRC1, hits give low values 1.03 | locus YCL069W, strain vba3, hits give low values 1.02 | locus YCR088W, strain abp1, hits give low values 1.02 | locus YDL005C, strain med2, hits give low values 1.03 | locus YDL035C, strain GPR1, hits give low values 0.958 | locus YDL040C, strain nat1, hits give low values 1.03 | locus YDL074C, strain BRE1, hits give low values 0.975 | locus YDL101C, strain DUN1, hits give low values 0.989 | locus YDL134C, strain PPH21, hits give low values 0.981 | locus YDL185W, strain tfp1, hits give low values 0.949 | locus YDL192W, strain arf1, hits give low values 0.982 | locus YDR001C, strain nth1, hits give low values 1.02 | locus YDR069C, strain doa4, hits give low values 1.03 | locus YDR101C, strain arx1, hits give low values 1.01 | locus YDR137W, strain rgp1, hits give low values 0.99 | locus YDR150W, strain NUM1, hits give low values 0.975 | locus YDR159W, strain sac3, hits give low values 1.02 | locus YDR162C, strain NBP2, hits give low values 0.953 | locus YDR195W, strain ref2 1.02 | locus YDR297W, strain sur2, hits give low values 1.01 | locus YDR318W, strain mcm21, hits give low values 0.988 | locus YDR334W, strain swr1, hits give low values 1.01 | locus YDR335W, strain msn5, hits give low values 1.02 | locus YDR388W, hits give low values 0.987 | locus YDR392W, strain spt3, hits give low values 1.03 | locus YDR502C, strain sam2, hits give low values 0.963 | locus YEL003W, strain gim4, hits give low values 1.01 | locus YEL037C, strain rad23, hits give low values 1.02 | locus YEL061C, strain CIN8 (second series), hits give low values 1.02 | locus YEL061C, strain CIN8, hits give low values 0.985 | locus YER015W, strain faa2, hits give low values 1.01 | locus YER016W, strain bim1, hits give low values 1.01 | locus YER110C, hits give low values 0.971 | locus YER111C, strain swi4, hits give low values 1.02 | locus YER155C, strain BEM2 (second series), hits give low values 1.07 | locus YER155C, strain BEM2, hits give low values 0.987 | locus YER167W, strain BCK2, hits give low values 0.986 | locus YFR010W, strain ubp6, hits give low values 1.02 | locus YGL078C, strain dbp3, hits give low values 0.978 | locus YGL086W, strain mad1, hits give low values 0.973 | locus YGL167C, strain pmr1, hits give low values 1.03 | locus YGL173C, strain kem1, hits give low values 1.05 | locus YGL227W, strain vid30, hits give low values 1.04 | locus YGL240W, strain doc1, hits give low values 1.02 | locus YGL248W, strain PDE1, hits give low values 1.02 | locus YGL253W, strain hxk2, hits give low values 1 | locus YGR078C, strain PAC10, hits give low values 0.999 | locus YGR135W, strain pre9, hits give low values 0.974 | locus YGR229C, strain SMI1, hits give low values 0.971 | locus YGR252W, strain gcn5, hits give low values 1.04 | locus YHR013C, strain ard1, hits give low values 1.03 | locus YHR027C, strain rpn1, hits give low values 1.01 | locus YHR030C, strain SLT2, hits give low values 0.974 and 0.963 | locus YHR079C, strain IRE1 (second series), hits give low values 0.98 | locus YHR079C, strain IRE1, hits give low values 0.957 | locus YHR094C, strain hxt1, hits give low values 0.972 | locus YHR129C, strain ARP1, hits give low values 0.993 | locus YHR142W, strain chs7, hits give low values 1.01 | locus YHR200W, strain rpn10, hits give low values 0.977 | locus YIL066C, strain RNR3, hits give low values 0.985 | locus YIL073C, strain SPO22, hits give low values 0.876 | locus YIL125W, strain kgd1, hits give low values 0.985 | locus YIR030C, strain dcg1, hits give low values 0.985 | locus YJL092W, strain hpr5, hits give low values 1.02 | locus YJL095W, strain BCK1 (second series), hits give low values 1.03 | locus YJL095W, strain BCK1, hits give low values 1.05 and 0.971 | locus YJL115W, strain asf1, hits give low values 1.04 | locus YJL129C, strain trk1, hits give low values 1.01 | locus YJL134W, strain LCB3, hits give low values 0.981 | locus YJL154C, strain vps35, hits give low values 1.01 | locus YJL164C, strain tpk1, hits give low values 1.03 | locus YJL166W, strain qcr8, hits give low values 1.03 | locus YJL168C, strain set2, hits give low values 1 | locus YJL187C, strain SWE1 (second series), hits give low values 1 | locus YJL187C, strain SWE1, hits give low values 1.02
